From PubChem BioAssay
MITF primary = blocks human microphthalmia-associated transcription factor. AlphaScreen MITF homodimerization, bead proximity signal. 650,000 tested, 0.91% active. AID 1259374. inhibition, % at 2.6 µM; in the data active means inhibition above about 50%;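 further: 0% = vehicle wells with protein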
GPR151 ag = activates the human receptor GPR151; Q8TDV0; PathHunter beta-arrestin GPR151 cells, luminescence; activation, % at 11.2 µM; 650,000 tested, 1% active; AID 1508602; in the data active means activation above about 4.9%;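 further: 0% = median of compound wells and 100% = cells with positive control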
FBW7 act = human FBW7 E3 ligase activation, primary screen; AlphaScreen FBW7–phospho-cyclin E peptide binding, activator screen; AID 1259310; 650,000 tested, 0.13% active; normalized activity (activation), % at 26.1 µM; in the data active means normalized activity above about 1.9%;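 further: purified mutant Fbw7 with reduced substrate affinity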
TEAD-YAP inh = TEAD-YAP interaction inhibition; HEK-TIYL cells, TEAD-Gal4/YAP UAS-luciferase luminescence; inhibition, % at 9.12 µM; 640,000 tested, 1.4% active; in the data active means inhibition above about 32%;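 further: 0% = median of test compound wells and 100% = reference inhibitor wells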
GPR151 conf act = confirmation of human GPR151 activators; GPR151 PathHunter beta-arrestin cells, luminescence, 90 min; % of EA-reagent control over plate median; 6,700 tested, under 10 active; AID 1508609; activation, % at 11.2 µM; shares compounds with GPR151 ag;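 active means mean percent activation across replicates above the confirmation screen cutoff of 4.91%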
GPR119 ag = counter-screen for GPR151 activators: effect on human GPR119. shares compounds with GPR151 ag. GPR119 PathHunter beta-arrestin cells, luminescence, 90 min; 0 = compound-well median, 100 = enzyme-acceptor control. activation, % at 11.2 µM. 6,700 tested, 0.3% active. AID 1508611;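 active means mean percent activation in the counterscreen above 29.09%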;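 further: counterscreen on off-target GPR119 to flag nonselective hits from the GPR151 activator screen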
Target sequence (Q8TDV5 whole entry, looked up): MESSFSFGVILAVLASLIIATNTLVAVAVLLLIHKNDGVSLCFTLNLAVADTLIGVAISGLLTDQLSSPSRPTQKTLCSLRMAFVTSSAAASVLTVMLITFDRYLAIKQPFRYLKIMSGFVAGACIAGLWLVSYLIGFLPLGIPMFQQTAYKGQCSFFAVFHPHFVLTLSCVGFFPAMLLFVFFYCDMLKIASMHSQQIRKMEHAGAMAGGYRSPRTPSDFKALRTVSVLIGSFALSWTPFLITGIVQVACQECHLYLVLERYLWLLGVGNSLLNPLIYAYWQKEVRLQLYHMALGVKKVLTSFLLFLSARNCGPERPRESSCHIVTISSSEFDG
* hit, by the source's call; x = no result shown; ! = not confirmed by another sample. Most compounds without a hit are left out; they make up all but 3.5% or so of the library.

SMILES | MITF primary | GPR151 ag | FBW7 act | TEAD-YAP inh | GPR151 conf act | GPR119 ag
COc1cccc(S(=O)(=O)Nc2ccc(Cl)c(C(F)(F)F)c2)c1 | 3 | 7.1* | 0 | 1 | 1 | -1
COc1ccc(-c2c3c(=O)n(C)c(=O)n(C)c3cn2-c2cc(C)ccc2O)cc1 | 13 | 5.4* | 0 | -10 | 0 | 11
Nc1nonc1-c1noc(-c2ccccc2F)n1 | 3 | -2 | 0 | -41 | x | x
COc1ccc(Cn2c(O)c(/C=C3\C=CC=N3)c(=O)[nH]c2=O)cc1 | 18 | 1 | 0 | 3 | x | x
O=C(Cn1nnnc1CN1CCCCCC1)N1CCCCC1c1cccnc1 (stereo not given) | 9 | 5.7* | 0 | 6 | 1 | 10
Cc1[nH]c2ccccc2c1CCNC(=O)/C(=C/c1ccccc1)NC(=O)c1ccco1 | 0 | 6.0* | 0 | 0 | 0 | 10
COc1ccc(CCC(=O)Nc2nc3c(s2)C(=O)CC(C)(C)C3)cc1 | -7 | 6.5* | 0 | 14 | 0 | -7
O=C(NCCN1CCOCC1)c1ccc2nc(N3CCN(Cc4ccc5c(c4)OCO5)CC3)sc2c1 | -8 | 6.8* | 0 | 9 | 0 | -4
O=C1CCCCC1Oc1cc(O)c2c(=O)cc(-c3ccccc3)oc2c1 (stereo not given) | 5 | 7.0* | 0 | -7 | 1 | 22
COc1cccc(C2CC(=O)N3C(=C2C#N)SCC3(O)c2ccc(F)cc2)c1 (stereo not given) | 1 | 0 | 0 | -11 | x | x
CCN(CC)c1ccc(C(=O)Nc2nc3c(s2)C(=O)CC(C)(C)C3)cc1 | 1 | 5.2* | 0 | 1 | 0 | 3
Cc1cccc(C(=O)Oc2ccc(/C=N/N=C(N)N)cc2)c1 | -14 | 8.5* | 0 | 65* | -1 | -14
COc1ccc(-c2cc(-c3ccccc3)c(C#N)c(S(=O)Cc3ccccc3)n2)cc1 (stereo not given) | 5 | -1 | 0 | 3 | x | x
O=C(N/N=C/c1ccc(O)cc1)c1cccs1 | 16 | -7 | 0 | -50 | x | x
CCCCOc1c(I)cc(C(=O)O)cc1OCC | -9 | 0 | 0 | -3 | x | x
Cc1[nH]c2ccccc2c(=O)c1Br | 11 | 5.6* | 0 | 7 | 0 | 7
Cc1ccccc1Nc1c(C)c(C)nc2ncnn12 | -6 | 0 | 0 | -2 | x | x
CC1=C(C(=O)OC(C)C)C(c2cccc(Cl)c2Cl)CC(=O)N1 (stereo not given) | 10 | -1 | 0 | 7 | x | x
CCc1nnc(NC(=O)c2sc3nc4c(cc3c2N)CCC4)s1 | 1 | -1 | 0 | -76 | x | x
COc1ccc(-c2nc(NC3CCN(Cc4ccccc4)CC3)c3ncn(C(C)C)c3n2)cn1 | 0 | -1 | 0 | 19 | x | x
c1ccc(CCSc2nnnn2-c2ccccc2)cc1 | 1 | 0 | 0 | -47 | x | x
N#Cc1ccc2c(c1)N(Cc1ccccc1F)C(=O)C1CCCN21 (stereo not given) | -3 | 2 | 0 | 5 | x | x
Cc1cccc(-n2nnnc2SCC(=O)NN2C(=O)NC(C)(c3ccccc3)C2=O)c1 (stereo not given) | -8 | 6.9* | 0 | 8 | 1 | 12
CC(NC(=O)CSc1nnc(-c2ccc3c(c2)OCO3)o1)C12CC3CC(CC(C3)C1)C2 (stereo not given) | 9 | 0 | 0 | 1 | x | x
COc1cc(C2C(C(=O)OCc3ccccc3)=C(C)NC3=C2C(=O)CCC3)ccc1O (stereo not given) | -2 | 5.5* | 0 | -4 | 0 | 7
SMILES | MITF primary | GPR151 ag | FBW7 act | TEAD-YAP inh | GPR151 conf act | GPR119 ag
Cc1nn(-c2ccccc2)c(Cl)c1/C=N\O | -5 | 5.1* | 0 | -5 | 3 | 5
CN(CC(=O)NC1CCCC1)c1nnc(N2CCCC2=O)s1 | 3 | 6.1* | 1 | -1 | 0 | 3
Cc1nc2nc(C(=O)O)[nH]n2c(=O)c1Cc1ccccc1 | 8 | -1 | 0 | 14 | x | x
O=C(O)CN(CC(=O)Nc1ccc2c(c1)OCCCO2)Cc1ccccc1 | 16 | 9.1* | 0 | 1 | 0 | 4
CC(C)(C)C1CCC(OC(=O)CCC(=O)N2CCCCC2)CC1 (stereo not given) | -9 | 11* | 0 | -44 | 0 | 4
COc1ccc(NC(=O)CSc2nc3ccccc3c(=O)n2CCCC(=O)NCc2ccccc2)c(OC)c1 | 3 | 7.5* | 0 | 0 | -1 | -23
COCCCNC(=O)c1cc2c(=O)n3cccc(C)c3nc2n(CCOC)c1=N | 27 | 6.6* | 0 | 5 | 0 | -1
COc1cc(Nc2nc(Nc3cccnc3)nc3c2ncn3-c2ccsc2)cc(OC)c1OC | -1 | -1 | 0 | 25 | x | x
CCOc1ccc(CCNC(=O)c2[nH]c(C)c(C(C)=O)c2C)cc1OCC | -2 | 14* | 0 | -6 | 0 | 2
c1cc2c(cc1CN1CCCCC1)OCO2 | 1 | 1 | 0 | 0 | x | x
Cc1nnsc1C(=O)N1CCC(c2ccccc2)C1 (stereo not given) | 13 | -1 | 0 | -4 | x | x
FC(F)(F)c1ccc(Cn2cnc3c(NC4CCN(Cc5ccccc5)CC4)nc(-c4csc5ccccc45)nc32)cc1 | -3 | 7.0* | 0 | 8 | 0 | 3
CCCC(=O)n1nc(NCc2ccccc2)nc1NCc1ccccc1 | 11 | 6.9* | 0 | -9 | 0 | -6
COc1ccccc1C(=O)NNc1cc(=O)n(C)c(=O)n1C | 7 | -1 | 0 | 0 | x | x
COc1cc2nc(Nc3ccccc3)nc(Nc3ccccc3)c2cc1OC | -7 | 2 | 0 | 10 | x | x
O=C1CN(c2ccccc2NC(=O)C2(c3cccs3)CCCC2)CCN1 | 11 | 5.0* | 0 | 8 | 0 | 7
COc1cccc(/C=N/NC(=O)c2ccc(Cl)c(Cl)c2)c1O | 7 | -1 | 0 | 9 | x | x
N=C1C(c2nc3ccccc3[nH]2)=C(O)CN1CCc1ccccc1 | 4 | 5.3* | 0 | -20 | 0 | -3
